Dicer processing: blocks human Dicer maturation of pre-miR-21 | Q9UPY3 | cat-ELCCA pre-miR-21 Dicer processing, chemiluminescence; hits give high values | z-score at 25 µM | 47,000 tested, 6% active; in the data active means z-score above about 3, passing the limit was not always enough;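 further: higher signal means more uncleaved substrate so more Dicer inhibition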
A number is an active result; - = inactive. The entries come from a sample that favours hits as a whole.

SMILES | Dicer processing
c1ccc(CN2CCC(n3nnc4cccnc43)CC2)cc1 | -
COc1ccc(OC)c(CN2CCN(S(=O)(=O)c3ccc4ccccc4c3)CC2)c1 | -
CCOC(=O)c1c(C)oc2ccc(NS(=O)(=O)c3ccc(Cl)cc3)cc12 | 3.6
C=CCn1c(=O)c(C(=O)Nc2cccc(O)c2)c(O)c2ccccc21 | 11
CC(C)(O)C#Cc1ccc(C2NCCS2)cc1 (configuration not stated) | 259
Cc1c(C(=O)O)c2cc(NS(=O)(=O)c3cccs3)ccc2n1S(=O)(=O)c1cccs1 | 7.5
O=c1cc(O)c2cccc3c2n1CCC3 | -
CCOC(=O)c1c(/C=C2\C(=O)Nc3ccccc32)c(C)n(Cc2cccs2)c1C | -
Cc1ccc(N=Cc2c(C)[nH]n(-c3ccccc3)c2=S)c(C)c1 | -
O=C1C2C3c4ccccc4C(C(=O)O)(c4ccccc43)C2C(=O)N1c1ccc(Br)cc1 (configuration not stated) | -
N#CCCS(=O)(=O)c1ccccc1F | -
Cc1ccsc1/C=C/C(=O)O/N=C/c1c(Cl)cccc1Cl | -
Cc1ccc(C2c3c(oc4ccccc4c3=O)C(=O)N2c2ccc(C)cn2)cc1 (configuration not stated) | 4.2
CCOC(=O)N1CCC(N2CCN(S(C)(=O)=O)CC2)CC1 | 5.04
Cc1cc(C)c2c(=O)n(C(=O)c3ccco3)sc2n1 | -
COc1c(Br)cc([N+](=O)[O-])c(OC)c1C(=O)NC(=O)Nc1cc(C(F)(F)F)cc(C(F)(F)F)c1 | 4.22
O=C(O)c1cscc1S(=O)(=O)c1ccc(Cl)cc1 | -
O=c1c(-c2cccc(Cl)c2)c(C(F)(F)F)oc2cc(O)ccc12 | -
O=C(NCCc1c[nH]c2ccccc12)c1cc2n(n1)C(C(F)(F)F)CC(c1ccco1)N2 (configuration not stated) | -
CCOc1ccccc1C1C(C(=O)OC(C)C)=C(C)Nc2nnnn21 (configuration not stated) | 4.5
CC1=C(C(=O)OC2CCCC2)C(c2cccc(F)c2)C2=C(CC(C)(C)CC2=O)N1 (configuration not stated) | -
Oc1ccccc1C1=NN2C(C1)c1ccccc1OC2c1ccccc1 (configuration not stated) | -
Nc1ccc2oc(-c3cccc4ccccc34)nc2c1 | 5.22
COC(OC)c1ccc2c(N)c(C(=O)c3ccc(Cl)cc3)sc2n1 | -
CC1CN=C(N(C(=O)Nc2cccc(Cl)c2)c2ccc(F)c(Cl)c2)S1 (configuration not stated) | -
SMILES | Dicer processing
O=C(Nc1cccnc1)c1cc2c(ccc3ccccc32)o1 | -
O=C(Nc1ccc(OCc2ccccc2)cc1)Nc1ccc(N2CCCCC2)cc1 | -
CCCCOC(=O)C1=C(C)NC2=C(C(=O)CCC2)C1c1ccncc1 (configuration not stated) | -
C#CCSc1nnc(-c2ccc(C(F)(F)F)nc2C)o1 | -
CCCCOc1cccc(C2c3c(oc4ccccc4c3=O)C(=O)N2c2nnc(C)s2)c1 (configuration not stated) | -
CC(C)(C)c1ccc(NC(=S)Nc2ccccn2)cc1 | -
O=C(c1cnn2c1NC(c1ccc(F)cc1)CC2C(F)(F)F)N1CCCCC1 (configuration not stated) | -
O=C(O)CCCCCCCC(=O)O | -
Cc1ccc(NC(=S)Nc2ccc(S(=O)(=O)N3CCCCC3)cc2)cc1F | -
CCOC(=O)c1c(C)oc2ccc(OC)cc12 | -
CC(=O)Nc1cc(C)c(Br)cc1[N+](=O)[O-] | -
COC(=O)c1c(C)n(S(=O)(=O)c2cccs2)c2ccc(NS(=O)(=O)c3cccs3)cc12 | -
O=S1(=O)NC(=NC2CCCCC2)c2ccccc21 | -
Clc1ccc(N2CCN(C3=Cc4ccccc4C3)CC2)cc1Cl | -
O=c1c2c(nc(NCCO)n1-c1ccccc1)-c1ccccc1CC21CCCC1 | 4.1
O=C(Nc1cccc(Cl)c1)NC1Cc2ccccc2C1 | -
COc1cc(C2C(C(=O)OC3CCCCC3)=C(C)NC3=C2C(=O)CCC3)ccc1O (configuration not stated) | -
O=S(=O)(Oc1cc(Cl)cc(Cl)c1)c1cc(S(=O)(=O)Oc2cc(Cl)cc(Cl)c2)c(Cl)s1 | -
O=C1CCCC2=C1C(c1cccnc1)N(C(=O)c1ccccc1)c1ccccc1N2 (configuration not stated) | -
S=c1[nH]nc(-c2ccco2)n1-c1ccc(OCc2ccccc2)cc1 | -
CSc1ccc(C(Nc2ccccn2)c2ccc3ccc(C)nc3c2O)cc1 (configuration not stated) | -
COC(=O)c1c(C)n(S(C)(=O)=O)c2ccc(N(C(=O)c3ccco3)S(C)(=O)=O)cc12 | -
CC1(C)O[C@H]2OC[C@@H]3OC(C)(C)O[C@@H]3[C@H]2O1 | -
O=c1[nH]c2c(F)cccc2c(O)c1-c1ccccc1 | -
O=C1CSC(c2ccc(C(F)(F)F)cc2)N1c1ccc(C(F)(F)F)cc1 (configuration not stated) | -
SMILES | Dicer processing
Cn1c2c(c(=O)n(C)c1=O)C(c1cccc(F)c1)C1C(=O)c3ccccc3C1=N2 (configuration not stated) | -
NC(=O)C1CCN(C(=O)/C=C/C(=O)O)CC1 | -
C=C1CC(C)OC(C(C)(C)COC(=O)NC2CCCCC2)C1 (configuration not stated) | -
Cc1ccc(Sc2cc(N3CCOCC3)c(C)cc2[N+](=O)[O-])cc1 | -
O=C1OC(c2ccccc2)=N/C1=C/c1ccc(Cl)cc1 | -
CN(CCO)c1ccc(C(=O)c2ccc(N(C)CCO)cc2)cc1 | -
CCS(=O)(=O)c1ccc(O)c(NC(=O)c2nccnc2C(=O)O)c1 | -
CCCc1c(C)nc2ccc(OC)cc2c1SCCC(=O)O | 3.51
CC1(C)CC(=O)C2=C(C1)OC1=C(C2)C(=O)CC(C)(C)C1 | -
COc1ccccc1NC(=O)NC1CCN(c2ncc(C(F)(F)F)cc2Cl)CC1 | -
CCc1ccc(-c2ncnn2-c2ccc(Cl)cc2)cc1 | 3.2
Nc1nc2ccccc2n1Cc1ccccc1 | -
O=C(O)c1ccccc1SCc1cccc(C(F)(F)F)c1 | -
COc1ccc(-c2nc3n(n2)C(c2ccc4c(c2)OCO4)C2=C(CC(C)(C)CC2=O)N3)cc1OC (configuration not stated) | 3.04
Cc1ccc(OCC(=O)Nc2sc3c(c2C(N)=O)CCC3)c(C(C)(C)C)c1 | -
COC(=O)c1c(NC(=O)c2c(OC)cccc2OC)sc2c1CCC2 | -
COc1ccc(NC(=O)c2cc3nc(-c4ccco4)cc(C(F)(F)F)n3n2)cc1OC | -
Cc1ccc(C2CC(C(F)(F)F)n3nc(C(=O)NC4CCCC4)c(Cl)c3N2)cc1 (configuration not stated) | -
COC(=O)c1scc(S(C)(=O)=O)c1N=CN(C)C | -
C=CCOc1ccc(C2C(C(=O)c3cc4ccccc4o3)=C(O)C(=O)N2CCN(C)C)cc1 (configuration not stated) | -
